Data published in PubChem BioAssay AID1159570 (Broad Institute, 2015).
Results with a measured potency or affinity are listed apart. Calls of active or inactive are those of the source. The rule behind the calls is not given here.

test: growth inhibition of yeast DHODH-expressing 3D7 parasites – SYBR Green, dry powder samples, dose response (AID 1159570); conditions: P. falciparum 3D7-ScDHODH growth, SYBR Green fluorescence; series mostly up to 19.5 µM

outcome, inactive:
C[C@@H]1CN([C@H](C)CO)C(=O)c2cccc(NC(=O)c3ccc(-c4nccs4)cc3)c2O[C@H]1CN(C)Cc1ccc(C(F)(F)F)cc1, COc1cccc(C#Cc2ccc([C@H]3[C@@H](CO)N(C(=O)c4ccccn4)[C@H]3C#N)cc2)c1, COc1ccc(S(=O)(=O)Nc2ccc3c(c2)CC(=O)N([C@@H](C)CO)C[C@H](C)[C@H](CN(C)S(=O)(=O)c2ccc(OC)cc2)O3)cc1, Cc1ccccc1-c1ccccc1[C@H]1[C@@H](C#N)N(C(=O)c2ccccc2)[C@@H]1CO, O=C(NC[C@@H]1CC[C@H]2[C@H](CN2Cc2cc(-c3ccccc3)on2)O1)c1ccc2c(c1)OCO2
